Results filed as inconclusive are left out. The source made the active and inactive calls. Unless noted, calls come from the whole dose curve; as a rule, active = well fitted curve in the direction sought with a large enough effect in the repeat runs; inconclusive = weak or mixed curves; inactive = no such curve, though single readings can be large; an effect the other way counts as inactive or inconclusive.

The values below come from PubChem BioAssay (Tox21).

Test [1] in a line: qHTS assay to identify aromatase inhibitors - cell viability counter screen (AID 743084).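 Note: cells stimulated with testosterone during compound exposure; nearly all actives have a fitted effect of over 55% in size.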
For test [2], the target named is Aryl hydrocarbon receptor (Homo sapiens) (UniProt P35869). Briefly: qHTS assay to identify small molecule that activate the aryl hydrocarbon receptor (AhR) signaling pathway (AID 743085).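 Note: HG2L7.5c1 human HepG2 liver cells with stably integrated DRE-driven firefly reporter; series mostly up to about 70 µM; nearly all actives have a fitted effect of over 15% in size.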 Put shortly: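 24 h compound exposure, 37C, HepG2-derived HG2L7.5c1 cells with DRE-responsive luciferase. Readouts: fluorescence viability, then luminescence at room temperature after 30 min.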
For orientation: qHTS replaces the single test concentration by a dilution series.

Test [3] in a line: qHTS assay to identify small molecule antagonists of the peroxisome proliferator-activated receptor gamma (PPARg) signaling pathway - cell viability counter screen (AID 743194). Note: nearly all actives have a fitted effect of over 55% in size. An outline of the steps: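 Cytotoxicity counter screen in PPARg-bla HEK293H cells, same wells as reporter assay. Compounds plus 50 nM rosiglitazone (final) for 17 h at 37 C, then viability read by CellTiter-Glo luminescence.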

A short description of test [4]: qHTS assay for small molecule agonists of the antioxidant response element (ARE) signaling pathway - cell viability counter screen (AID 743203; calls by dose curve; note: nearly all actives have a fitted effect of over 55% in size). An outline of the steps: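 Parallel cytotoxicity read-out for the ARE-bla screen: HepG2 reporter cells, 16 hrs with compounds, then CellTiter-Glo luminescence.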
A short description of test [5]: qHTS assay for small molecule activators of the heat shock response signaling pathway - cell viability counter screen (AID 743209). Note: nearly all actives have a fitted effect of over 50% in size. An outline of the steps: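 To flag cytotoxic compounds, HSE-bla HeLa cells plated at 1500 cells/well were dosed for 5 h at 37 C, followed by the reporter FRET read and then CellTiter-Glo, with luminescence recorded 30 min after reagent addition.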

A short description of test [6]: qHTS assay for small molecule activators of the heat shock response signaling pathway (AID 743210; active = well fitted activation curve with a large enough effect in the signal ratio in the repeat runs, with a control signal flat, not every such curve was filed as active; the % refers to the signal ratio;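 note: HeLa cells with beta-lactamase reporter driven by heat shock elements; series mostly up to about 63 µM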). An outline of the steps:
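Beta-lactamase reporter read-out: FRET substrate fluorescence after 2.5 h at RT, following 5 h compound treatment at 37 C of HeLa cells carrying HSE-driven bla reporter; quantitative HTS format.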

Test [7] is described as follows: qHTS assay to identify small molecule agonists of the peroxisome proliferator-activated receptor delta (PPARd) signaling pathway - cell viability counter screen (AID 743211). Note: nearly all actives have a fitted effect of over 55% in size. Put shortly:
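Luminescent ATP viability assay (CellTiter-Glo, 30 min RT) in UAS-bla HEK293H cells carrying the PPAR delta reporter construct, 3000 cells/well, after a 17 h compound treatment at 37 C.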

A short description of test [8]: qHTS assay to identify small molecule antagonists of the peroxisome proliferator-activated receptor delta (PPARd) signaling pathway - cell viability counter screen (AID 743213). Note: nearly all actives have a fitted effect of over 50% in size. An outline of the steps: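 Agonist-stimulated (L165041, 300 nM final) HEK293H PPARd UAS-bla cells are exposed to compounds for 17 h at 37 C, and ATP-based luminescence (CellTiter-Glo) from the same wells reports cytotoxicity.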

Test [9] has as its target Peroxisome proliferator-activated receptor delta (Homo sapiens) (UniProt Q03181). The test is described as follows: qHTS assay to identify small molecule antagonists of the peroxisome proliferator-activated receptor delta (PPARd) signaling pathway (AID 743215; active = well fitted inhibition curve with a large enough effect in the signal ratio in the repeat runs, not every such curve was filed as active; the % refers to the signal ratio; note: series mostly up to about 62 µM). An outline of the steps:
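Screen format: qHTS, antagonist mode. HEK293H PPARd-bla cells received compound and 300 nM L165041 (final), 17 h, 37 C. Beta-lactamase detected via FRET substrate fluorescence, 2 h, room temperature.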

In test [10] the target is Vitamin D3 receptor (Homo sapiens) (UniProt P11473). The test is described as follows: qHTS assay to identify small molecule agonists of the vitamin D receptor (VDR) signaling pathway (AID 743222; calls by dose curve). An outline of the steps:
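Using LiveBLAzer B/G FRET detection, agonism was scored in VDR-bla cells exposed overnight (16 h, 37C) to DMSO-dissolved compounds; substrate incubation was 2 h at room temperature.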

Test [11] shares this target. Briefly: qHTS assay to identify small molecule antagonists of the vitamin D receptor (VDR) signaling pathway (AID 743223; active = well fitted inhibition curve with a large enough effect in the signal ratio in the repeat runs, not every such curve was filed as active; the % refers to the signal ratio). An outline of the steps:
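Agonist 1alpha,25-dihydroxyvitamin D3 (3 nM in well) was added with each compound to VDR-bla cells preincubated 4 h. Cells stood 16 h at 37C, then FRET substrate 2 h at room temperature; fluorescence intensity recorded.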

The nature of test [12]: qHTS assay to identify small molecule that activate the aryl hydrocarbon receptor (AhR) signaling pathway - cell viability counter screen (AID 743086).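 Note: HepG2 liver cells carrying the AhR DRE luciferase reporter; series mostly up to about 70 µM; nearly all actives have a fitted effect of over 45% in size.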 Put shortly: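 HepG2-AhR-luc (HG2L7.5c1) cells, 4000/well, treated 24 h at 37 C with compound; viability measured as CellTiter-Fluor fluorescence after 30 min in the same wells as the luciferase read.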
In test [13] the target is Peroxisome proliferator-activated receptor gamma (Homo sapiens) (UniProt P37231). The test is described as follows: qHTS assay to identify small molecule agonists of the peroxisome proliferator-activated receptor gamma (PPARg) signaling pathway (AID 743094; active = well fitted activation curve with a large enough effect in the signal ratio in the repeat runs, not every such curve was filed as active; the % refers to the signal ratio). Put shortly:
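Fluorescence-based beta-lactamase readout in HEK293H PPARg UAS-bla cells after 17 h compound exposure (37C) and 1 h B/G FRET substrate incubation at room temperature.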

Test [14] can be described thus: qHTS assay for small molecule agonists of the antioxidant response element (ARE) signaling pathway (AID 743202; active = well fitted activation curve with a large enough effect in the signal ratio in the repeat runs, not every such curve was filed as active; the % refers to the signal ratio; note: potency is the fitted concentration of half-maximal effect). Put shortly: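 HepG2 ARE-bla reporter line, 2,000 cells/well; 5 h preincubation 37 C/5% CO2; compound (DMSO) 16 h 37 C; B/G FRET substrate 2 h RT; fluorescence intensity.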
Test [15] concerns the target Peroxisome proliferator-activated receptor delta (Homo sapiens) (UniProt Q03181). The test is described as follows: qHTS assay to identify small molecule agonists of the peroxisome proliferator-activated receptor delta (PPARd) signaling pathway (AID 743212; calls by dose curve). An outline of the steps: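 Read-out: beta-lactamase FRET fluorescence after 2 h room-temperature incubation with LiveBLAzer B/G substrate. Cells were HEK293H carrying a UAS-bla reporter for PPARd, treated at 37 C with DMSO-dissolved compounds.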

Test [16] concerns the target Bile acid receptor (Homo sapiens) (UniProt Q96RI1). The test is described as follows: qHTS assay to identify small molecule agonists of the farnesoid-X-receptor (FXR) signaling pathway (AID 743220; active = well fitted activation curve with a large enough effect in the signal ratio in the repeat runs, not every such curve was filed as active; the % refers to the signal ratio). Put shortly: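 FXR-UAS-bla HEK 293T cells carrying a UAS-driven beta-lactamase reporter were plated for 5 h at 37C/5% CO2, then exposed to DMSO-dissolved Tox21 10K compounds for 16 h at 37C. A LiveBLAzer B/G FRET substrate was loaded for 2 h at room temperature before fluorescence reading.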

Test [17] is described as follows: qHTS assay to identify small molecule antagonists of the farnesoid-X-receptor (FXR) signaling pathway - cell viability counter screen (AID 743221; active = well fitted cell-killing curve with a large enough effect in the repeat runs, not every such curve was filed as active; note: nearly all actives have a fitted effect of over 50% in size). An outline of the steps: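 In GeneBLAzer FXR-UAS-bla HEK 293T cells stimulated with 50 uM chenodeoxycholic acid (final), compounds acted for 16 h at 37 C. Viability was assessed afterwards by CellTiter-Glo luminescence.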

Test [18] deals with Bile acid receptor (Homo sapiens) (UniProt Q96RI1). The test is described as follows: qHTS assay to identify small molecule antagonists of the farnesoid-X-receptor (FXR) signaling pathway (AID 743217; active = well fitted inhibition curve with a large enough effect in the signal ratio in the repeat runs, not every such curve was filed as active; the % refers to the signal ratio). Put shortly:
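Quantitative HTS, beta-lactamase reporter format: FXR-UAS-bla HEK 293T cells co-treated 16 h at 37 °C with compounds and 50 uM final chenodeoxycholic acid, then read by B/G FRET fluorescence.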

Test [19] has as its target Peroxisome proliferator-activated receptor gamma (Homo sapiens) (UniProt P37231). Briefly: qHTS assay to identify small molecule antagonists of the peroxisome proliferator-activated receptor gamma (PPARg) signaling pathway (AID 743191; calls by dose curve; note: series mostly up to about 63 µM; nearly all actives have a fitted effect of over 30% in size). Put shortly:
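GeneBLAzer PPARg UAS-bla HEK293H cells, 5 h post-plating, exposed to compounds 17 h at 37C. LiveBLAzer B/G FRET substrate added for 1 h at room temperature; beta-lactamase reporter read by fluorescence intensity.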

The nature of test [20]: qHTS assay to identify small molecule agonists of the farnesoid-X-receptor (FXR) signaling pathway - cell viability counter screen (AID 743218). Note: nearly all actives have a fitted effect of over 45% in size. An outline of the steps:
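Same-well cytotoxicity check on FXR-UAS-bla HEK 293T cells: 5 h attachment, 16 h compound at 37 C, CellTiter-Glo luminescence read at room temperature after 30 min.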

Chain of Peroxisome proliferator-activated receptor delta (Homo sapiens) (Q03181 whole entry, looked up): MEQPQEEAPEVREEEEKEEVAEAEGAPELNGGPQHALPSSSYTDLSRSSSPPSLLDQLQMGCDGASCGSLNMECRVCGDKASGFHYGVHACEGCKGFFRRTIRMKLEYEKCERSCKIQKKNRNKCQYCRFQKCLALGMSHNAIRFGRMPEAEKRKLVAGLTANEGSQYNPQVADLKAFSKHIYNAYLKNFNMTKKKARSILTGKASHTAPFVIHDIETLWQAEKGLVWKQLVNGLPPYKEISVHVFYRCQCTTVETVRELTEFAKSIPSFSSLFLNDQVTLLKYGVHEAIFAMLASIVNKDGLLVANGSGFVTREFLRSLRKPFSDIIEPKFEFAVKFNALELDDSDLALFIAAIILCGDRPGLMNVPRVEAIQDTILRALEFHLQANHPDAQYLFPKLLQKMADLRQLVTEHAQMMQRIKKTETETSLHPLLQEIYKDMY
Chain of Vitamin D3 receptor (Homo sapiens) (P11473 whole entry, looked up): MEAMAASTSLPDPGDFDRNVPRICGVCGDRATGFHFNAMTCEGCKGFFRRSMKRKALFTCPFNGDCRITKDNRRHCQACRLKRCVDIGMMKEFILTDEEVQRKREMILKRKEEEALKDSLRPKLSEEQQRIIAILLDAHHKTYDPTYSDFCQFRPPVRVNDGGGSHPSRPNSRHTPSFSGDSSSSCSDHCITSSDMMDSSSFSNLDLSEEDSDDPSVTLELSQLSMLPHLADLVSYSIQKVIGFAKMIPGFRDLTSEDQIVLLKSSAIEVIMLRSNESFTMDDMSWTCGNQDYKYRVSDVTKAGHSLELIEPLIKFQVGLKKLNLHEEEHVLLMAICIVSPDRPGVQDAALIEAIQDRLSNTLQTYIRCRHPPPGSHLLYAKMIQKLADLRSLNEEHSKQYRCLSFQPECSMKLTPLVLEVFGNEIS
Chain of Bile acid receptor (Homo sapiens) (Q96RI1 whole entry, looked up): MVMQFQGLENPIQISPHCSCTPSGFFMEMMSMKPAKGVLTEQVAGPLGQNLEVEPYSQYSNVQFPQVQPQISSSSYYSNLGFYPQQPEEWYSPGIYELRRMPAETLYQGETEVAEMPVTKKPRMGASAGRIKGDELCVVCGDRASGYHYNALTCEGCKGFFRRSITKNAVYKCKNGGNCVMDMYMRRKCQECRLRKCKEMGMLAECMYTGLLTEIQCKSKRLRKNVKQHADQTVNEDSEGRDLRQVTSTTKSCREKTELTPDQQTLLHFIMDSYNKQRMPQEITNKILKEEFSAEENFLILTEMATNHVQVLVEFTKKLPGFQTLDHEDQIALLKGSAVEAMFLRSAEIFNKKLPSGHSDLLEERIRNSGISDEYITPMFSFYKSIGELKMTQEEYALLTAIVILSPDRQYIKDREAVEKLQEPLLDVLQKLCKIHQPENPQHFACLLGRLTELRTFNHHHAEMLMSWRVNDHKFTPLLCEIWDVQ
Chain of Peroxisome proliferator-activated receptor gamma (Homo sapiens) (P37231 whole entry, looked up): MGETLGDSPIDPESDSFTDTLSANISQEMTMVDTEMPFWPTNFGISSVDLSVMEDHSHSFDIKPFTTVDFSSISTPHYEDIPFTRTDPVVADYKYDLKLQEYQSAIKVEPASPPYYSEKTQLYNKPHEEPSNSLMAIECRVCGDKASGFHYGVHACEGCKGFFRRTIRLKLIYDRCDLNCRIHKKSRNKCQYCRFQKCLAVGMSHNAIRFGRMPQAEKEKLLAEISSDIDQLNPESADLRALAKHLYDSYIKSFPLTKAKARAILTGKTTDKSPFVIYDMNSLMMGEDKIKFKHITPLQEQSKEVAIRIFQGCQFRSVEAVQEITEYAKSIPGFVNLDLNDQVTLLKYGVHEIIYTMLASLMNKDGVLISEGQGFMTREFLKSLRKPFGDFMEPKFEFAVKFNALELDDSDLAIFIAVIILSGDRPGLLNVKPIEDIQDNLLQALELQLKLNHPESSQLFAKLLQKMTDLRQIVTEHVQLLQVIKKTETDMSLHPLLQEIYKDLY
Chain of Aryl hydrocarbon receptor (Homo sapiens) (P35869 whole entry, looked up): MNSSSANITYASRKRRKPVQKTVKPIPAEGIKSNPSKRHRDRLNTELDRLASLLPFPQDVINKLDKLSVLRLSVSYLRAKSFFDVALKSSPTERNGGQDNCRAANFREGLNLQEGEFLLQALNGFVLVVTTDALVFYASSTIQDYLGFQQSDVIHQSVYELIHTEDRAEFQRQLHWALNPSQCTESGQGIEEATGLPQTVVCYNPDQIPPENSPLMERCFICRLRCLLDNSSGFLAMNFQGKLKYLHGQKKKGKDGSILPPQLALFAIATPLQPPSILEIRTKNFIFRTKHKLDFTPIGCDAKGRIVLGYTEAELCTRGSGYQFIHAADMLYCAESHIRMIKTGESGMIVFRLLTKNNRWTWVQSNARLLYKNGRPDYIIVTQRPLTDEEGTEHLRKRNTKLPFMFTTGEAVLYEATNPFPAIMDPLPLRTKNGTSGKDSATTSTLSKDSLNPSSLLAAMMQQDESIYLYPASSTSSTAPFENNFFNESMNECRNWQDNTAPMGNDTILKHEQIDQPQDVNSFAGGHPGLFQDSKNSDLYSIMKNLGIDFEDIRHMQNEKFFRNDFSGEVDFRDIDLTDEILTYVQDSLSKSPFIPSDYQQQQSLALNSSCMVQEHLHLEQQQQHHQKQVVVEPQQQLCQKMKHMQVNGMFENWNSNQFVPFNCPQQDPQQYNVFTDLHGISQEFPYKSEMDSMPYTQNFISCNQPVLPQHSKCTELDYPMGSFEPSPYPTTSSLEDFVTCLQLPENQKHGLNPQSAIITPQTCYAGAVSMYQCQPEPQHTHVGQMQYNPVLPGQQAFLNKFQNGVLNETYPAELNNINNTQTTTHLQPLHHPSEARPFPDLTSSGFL

Regarding `CCCCCCC(CCCCCCCCCCC(=O)OCC(COC(C)=O)OC(C)=O)OC(C)=O` (configuration not stated), the Potency result in test [1], in test [2], in test [3], in [7] and in [8] was “inactive” each time. For the same compound, the call in test [4], in test [5], in [6], in [9], in test [10] and in test [11] was inactive.

As for `CCOC(=O)Nc1ccc2c(c1)N(C(=O)CCN1CCOCC1)c1ccccc1S2`, the Potency result in test [1], in test [12], in test [3], in test [7] and in [8] was “inactive” throughout. The compound was classed as inactive in [13], in test [4], in test [5], in test [6], in [9] and in test [10]. Besides, the Potency in test [14] was 11.9 µM (active).

With `CCCCCCCCCCCl`, the Potency result in test [1], in [12], in [3], in test [14], in [7] and in test [8] was “inactive” in each case. In test [17], the Potency result was “inactive”. The call in test [13], in test [4], in test [5], in test [6], in [15] and in test [9] was inactive. Also, the compound was called inactive in test [16], in test [10] and in test [11].

As to `CCC(=O)/C=C/c1ccc(OC)cc1`, the Potency result in [1], in test [12], in test [3], in test [14], in test [7] and in test [8] was “inactive” each time. The call in test [13], in [4], in test [6], in test [15], in [18] and in test [16] was inactive. The compound was called inactive in [10] and in [11].

For `Nc1nc2c(ncn2CCC(CO)CO)c(=O)[nH]1`, the Potency entry in test [1], in test [12], in [14], in test [7], in test [8] and in test [17] was “inactive” each time. The compound was called inactive in [19], in test [4], in test [5], in test [6], in test [15] and in test [18]. Also, the call in test [16] and in [10] was inactive.

As for `CCN(CC)S(=O)(=O)c1ccc(C(=O)O)cc1`, the Potency result in test [1], in test [12], in [3], in [14], in test [7] and in test [8] was “inactive” each time. Besides, in test [17], the Potency result is “inactive”. Also, the compound was classed as inactive in [13], in test [4], in test [5], in test [6], in test [15] and in [9]. Besides, the call in [10] was inactive.

Turning to `c1ccc(CCCc2ccccn2)cc1`, the Potency result in [1], in test [12], in test [3], in test [7], in [8] and in [17] was “inactive” in each case. Besides, the result in test [13], in test [19], in test [4], in test [6], in test [18] and in test [20] was inactive. For the same compound, the outcome in [16] and in test [10] was inactive.

In the case of `C=CCSCC1Nc2cc(Cl)c(S(N)(=O)=O)cc2S(=O)(=O)N1` (configuration not stated), the Potency result in [1], in test [12], in test [3], in test [14], in [7] and in test [17] was “inactive” in each case. For the same compound, the call in test [19], in test [4], in test [6], in test [15], in [9] and in [20] was inactive. The result in test [10] was inactive.

For `CCO[Si](CCCN=C=O)(OCC)OCC`, the Potency entry in test [1], in test [12], in test [3], in [8] and in test [17] was “inactive” throughout. Besides, the compound was classed as inactive in test [4], in test [5], in test [6], in test [9], in test [20] and in test [10]. In addition, in test [11], the call was inactive.

Turning to `O=C(O)c1ccccc1S`, the Potency entry in test [1], in test [12], in test [3], in test [7], in test [8] and in test [17] was “inactive” in each case. For the same compound, the compound was called inactive in test [19], in [4], in [15], in [9], in test [20] and in test [10].
